Assay outcomes from PubChem.
In the library only some 8.1% were active in any assay of this set; here they are far more common.
ClpP mod: qHTS Assay for Activators of ClpP. ATP-dependent Clp protease proteolytic subunit (Bacillus subtilis (strain 168)), P80244. Potency, µM (titrated, usually from 57.5 µM), inactives show top-dose activity change, negative = active. purified B. subtilis ClpP, FRET peptide cleavage, 20 min. AID 651965, 2013. actives 1.9% (n = 340,000); active = well fitted falling curve with a large enough effect; inconclusive = small, poorly fitted or top-dose-only effect; inactive = no such curve, though single readings can be large or run the other way; note: the source files actives as falling curves though it sought activators and does not explain the sign; nearly all actives have a fitted effect of over 65% in size
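FRET quenching reversal measured ClpP activation: 10 microg/mL B. subtilis ClpP at pH 8 with the FRET-FV decapeptide, read at 430 nm after 320 nm excitation. The 20-min minus 0-min signal was scaled between DMSO/no-enzyme wells and ADEP (5.8 microM final).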
Sfp inh: blocks B. subtilis Sfp PPTase activity; actives 3.5% (n = 310,000); Biochemical Sfp PPTase activity, qHTS; AID 1490; Potency, µM, for inactives: largest response in the series, negative = inhibition, hits mostly inhibitors; Q9F4F7;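 note: the enzyme is Sfp with the accession as filed and its product quenches rhodamine fluorescence; 0% = enzyme reaction without inhibitor and -100% = no enzyme wells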
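Buffer: 50 mM Hepes-Na pH 7.6, 10 mM MgCl2, 0.01% Nonidet P-40, 0.01% BSA. Enzyme 15 nM, pre-exposed to compound 15 min; substrates then added and fluorescence change tracked over 30 min.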
Epigenetic derep: regulators of epigenetic silencing causing reporter derepression in mouse cells; murine LDR cells, GFP reporter derepression, 30 h; Potency, µM (titrated, usually from 53.9 µM), without a hit: top-dose GFP activation, actives largely listed as activators; actives 0.2% (n = 280,000); AID 1865; note: % of control where 0% means no effect; nearly all actives have a fitted effect of over 60% in size
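Reporter derepression read as number of fluorescent GFP-positive objects, 20-120 um in size, counted by laser-scanning cytometer. Mouse LDR line with an epigenetically silenced CMV-GFP locus; compound incubation 30 h, 37 C.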
RORg inh: blocks mouse ROR gamma transcriptional activity. P51450. Drosophila S2 Gal4-RORgamma UAS-luciferase reporter, 20 h. Potency, µM (doses to about 53.6 µM), for inactives: top-dose activity change, negative = inhibition, usual class: inhibitors. actives 5.4% (n = 310,000). AID 2551; note: % is set by controls: 0 for no effect and ±100 for the full control effect; nearly all actives have a fitted effect of over 60% in size
Target sequence (P51450 whole entry, looked up, the tested form may be a part): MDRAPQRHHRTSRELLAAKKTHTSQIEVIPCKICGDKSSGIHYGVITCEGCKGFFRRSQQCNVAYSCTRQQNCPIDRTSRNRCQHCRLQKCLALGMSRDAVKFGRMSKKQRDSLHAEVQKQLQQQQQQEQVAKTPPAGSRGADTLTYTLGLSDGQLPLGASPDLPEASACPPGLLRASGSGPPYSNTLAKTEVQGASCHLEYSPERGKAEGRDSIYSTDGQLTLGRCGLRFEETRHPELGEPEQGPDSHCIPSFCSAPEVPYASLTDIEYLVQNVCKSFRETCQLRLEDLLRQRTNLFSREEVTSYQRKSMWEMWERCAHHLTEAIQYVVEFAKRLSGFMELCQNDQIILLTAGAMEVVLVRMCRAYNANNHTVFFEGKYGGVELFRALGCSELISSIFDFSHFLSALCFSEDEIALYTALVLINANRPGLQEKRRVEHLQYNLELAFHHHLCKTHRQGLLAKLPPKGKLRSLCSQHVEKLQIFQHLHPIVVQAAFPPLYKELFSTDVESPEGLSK
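Stable Schneider cell line, Gal4 DNA-binding domain fused to ROR gamma, UAS-luciferase. Cmpd 1 hr RT → CuSO4 700 uM final → 20 hr RT → luciferase reagent 10 min → luminescence.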
PINK1 expr mod: modulators of PINK1 expression. actives 0.2% (n = 410,000). Potency, µM (series often up to 76.6 µM), for inactives: at the top dose activation (PINK1 increase), actives largely listed as activators. PINK1 immunofluorescence, high-content cytometry, 24 h; active = well fitted activation curve with a large enough effect; inconclusive = small, poorly fitted or top-dose-only effect; cell line not stated here; note: % of control where 0% means no effect; nearly all actives have a fitted effect of over 65% in size
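Stable cell line treated 24 h with compounds at 5 concentrations (CCCP controls), then fixed and immunostained for PINK1 plus nuclear and cell stains; PINK1 immunofluorescence quantified by laser-scanning microplate cytometry.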
Gal4-VP16 FLuc: inhibits Gal4-VP16 luciferase reporter, ROR gamma counter-screen; Drosophila S2 Gal4-VP16 UAS-luciferase, luminescence, 20 h; actives 3.5% (n = 310,000); Potency, µM (highest dose often 53.6 µM), without a hit: at the top dose activity, negative = inhibition, usual class: inhibitors;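 note: Gal4-VP16 expression switched on by copper sulfate through the metallothionein promoter; % is set by controls: 0 for no effect and ±100 for the full control effect; nearly all actives have a fitted effect of over 50% in size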
An asterisk follows results filed as active; ? = inconclusive; nt = no result given; [ ] = remark or other dose. Unless noted, calls come from the whole dose curve; as a rule, active = well fitted curve in the direction sought with a large enough effect; inconclusive = small, poorly fitted or top-dose-only effect, or another doubt; inactive = no such curve, though single readings can be large; an effect the other way counts as inactive or inconclusive. Potency is the fitted concentration of half-maximal effect.

SMILES | ClpP mod | Sfp inh | Epigenetic derep | RORg inh | PINK1 expr mod | Gal4-VP16 FLuc
CC(=O)c1cccc(NC(=S)NC(=O)Cc2ccc(Cl)cc2)c1 | 1.2% | -2.8% | nt | 10µM* | -1.1% | ?
CC(C)(C)c1ccc(C(=O)CC(=O)c2cc(Cl)ccc2O)cc1 | 6.7% | 7.0% | -2.6% | 11.2µM* | ? | ?
COc1ccccc1N1CCN(S(=O)(=O)c2ccc(-c3cc(C(F)(F)F)on3)s2)CC1 | -0.1% | nt | 2.7% | nt | 1.0% | nt
O=C(Nc1nonc1-c1ccc(Cl)cc1)c1ccccc1 | nt | 27.1% | -7.4% | 11.2µM* | ? | ?
Cc1ccc(NC(=O)c2nc(-c3ccncc3)no2)c(Cl)c1 | -6.7% | nt | 1.4% | nt | 0.3% | nt
COc1ccc(OC)c(S(=O)(=O)N2CCC3(CC2)CC(=O)c2ccccc2O3)c1 | ? | nt | nt | nt | -0.8% | nt
CCCCOc1ccc(CSCCNC(=S)Nc2ccccc2)cc1 | -6.0% | 20.9% | 0.0% | 4.47µM* | ? | 4.47µM*
Cc1cccc(NNC(N)=S)c1C | 0.3% | 39.8µM* | 0.0% | 10µM* | 0.4% | ?
CCOc1ccc(/C=N/Nc2cc(N3CCOCC3)nc(C)n2)c(O)c1 | 0.0% | -10.6% | nt | 7.08µM* | -0.2% | 11.2µM*
Cc1cc(C)c(S(=O)(=O)/N=C2\C=CC(=O)C(Cl)=C2)c(C)c1 | -2.2% | 50.1µM* | -1.0% | ? | 2.6%[38.3 µM] | -3.3%
COc1cc(OC)cc(C(=O)NCCNC(=O)c2ccccc2)c1 | -7.5% | 16.1% | -1.0% | 16.7% | 1.0% | 3.9%
CN1CCN(c2ccnc(N(C)CCCCCCN)n2)CC1 | 4.6% | nt | nt | nt | 0.1% | nt
Cc1ccc(-n2c(SCC(=O)NCc3ccco3)nc3nc4c(cc3c2=O)COC(C)(C)C4)cc1 | -4.0% | 25.1µM* | -1.8% | 1.4% | 5.3% | -4.1%
Cc1ccc2c(c1)c1nc3ccccc3nc1n2C | 2.0% | 7.8% | nt | -18.6% | ? | -9.1%
N=c1oc2cc(O)ccc2cc1C(=O)Nc1ccc(F)cc1 | 3.3% | -3.6% | nt | 11.2µM* | 14.1µM* | 7.08µM*
COc1ccc(OC)c(/C=C/C(=O)OCC(=O)Nc2cccc(Oc3ccccc3)c2)c1 | 35.5µM* | 18.3% | -1.1% | 35.0% | 3.1% | 2.4%
O=S(=O)(Nc1cc(Sc2cccc3cccnc23)c(O)c2ccccc12)c1ccc(F)cc1 | 9.1% | 10µM* | 3.8% | 1.26µM* | 0.5% | 2.51µM*
OC1(c2cccnc2)CCN(Cc2ccc3c(c2)CN(Cc2ccsc2)CCO3)CC1 | nt | nt | nt | nt | -0.2% | nt
CC(=O)O/N=C/c1c(N2CCOCC2)n(C)c2ccccc12 | -0.7% | 10.0% | -1.3% | 6.31µM* | -2.7% | 11.2µM*
CCN1C(=O)C(CC(=O)NCCc2ccccc2)N(NC(=O)c2cccnc2)C1=S (stereo not drawn) | 1.9% | 3.5% | 6.4% | -12.0% | -0.1% | -11.6%
O=C(c1ccc2c(c1)N(Cc1ccc(Cl)cc1)C(=O)c1ccccc1S2(=O)=O)N1CCOCC1 | 2.0% | nt | 0.8% | nt | 0.8% | nt
COc1ccc(OC)c(NC(=O)CCc2nc(-c3ccc(C)cc3)no2)c1 | -0.8% | nt | -1.3% | nt | 1.9% | nt
Nn1c(SCC(=O)Nc2nc3ccccc3s2)nncc1=O | -0.8% | -18.9% | 2.5% | 31.6µM* | ? | -1.9%
COc1ccc(/C=C2\CCc3ccccc3C2=O)cc1CN1CCOCC1 | nt | 7.3% | 0.1% | ? | -2.1% | 12.9%
Fc1ccc(Nc2nc3ccccc3c3nncn23)c(Cl)c1 | 8.6% | nt | 0.1% | nt | -0.3% | nt
O=C(c1ccccc1Cl)N1c2ncnn2C2(CCCCC2)[C@@H]2CCCC[C@@H]21 | -2.2% | nt | -3.2% | nt | -0.3% | nt
Cc1cccc(NC(=S)N2CCCCC2c2cccnc2)c1C (stereo not drawn) | nt | -1.0% | -0.3% | -28.3% | -0.8% | 7.7%
O=C(CCc1ccc(S(=O)(=O)N2CCOCC2)cc1)N/N=C/c1ccc(F)cc1F | ? | 26.9% | -1.5% | 13.6% | 0.4% | -17.6%
CC(=O)N1CCc2c(sc(NC(=O)C3COc4ccccc4O3)c2C(N)=O)C1 (stereo not drawn) | -9.1% | 31.6µM* | nt | -16.3% | 2.3% | -4.2%
